Laboratory results as given in PubChem BioAssay (EPA / NIEHS).
Calls of active or inactive are those of the source. The calls were made as follows: active = hit-call score of the fitted dose curve at least 0.9, where 1 is the maximum; inactive = score below 0.9.

These compounds were tested on Cytochrome P450 (CYP24A1), CYP24A1 (gene 1591) (assay: LTEA_HepaRG_CYP24A1: Life Technologies and Expression Analysis (LTEA) Assay for Cytochrome P450 (CYP24A1) using HepaRG (AID 2283478)). Conditions: mRNA level, 48 h; actives raise or lower the signal.
Experimental: LTEA_HepaRG is a cell based, multiplexed-readout assay that uses HepaRG, a human liver cell line, with measurements taken at 48 hours after chemical dosing on a 96-well plate.LTEA_HepaRG_CYP24A1 is one of 102 assay component(s) measured in the LTEA HepaRG cell culture assay. It is a marker of NR mediated metabolism.Data from the assay component LTEA_HepaRG_CYP24A1 was analyzed into 1 endpoint. This assay endpoint, LTEA_HepaRG_CYP24A1, was analyzed with bidirectional fitting relative to DMSO as the negative control and baseline of activity. Using a type of inducible reporter, measures of mRNA induction for gain or loss-of-signal activity can be used to understand regulation of transcription factor activity. To generalize the intended target to other relatable targets, this assay endpoint is annotated to the cyp intended target family, where the subfamily is xenobiotic metabolism.
A total of 1060 chemcials from the ToxCast library were tested in eight-point concentration-response experiments. Cell culture and cytotoxicity assays were conducted at Thermo Fisher Scientific's Custom Services facility (Madison, WI). A single lot of human HepaRG cells (Thermo Fisher Scientific, Frederick, MD) was used for the cell culture experiments. 96-well format collagen type I coated plates of human HepaRG cells were prepared using established methods. Briefly, cryopreserved HepaRG cells were thawed, plated at a density of approximately 100,000 cells/well in HepaRG Thaw, Plate, and General Purpose media (HPRG770, Thermo Fisher Scientific), and incubated for 48 hours. 0.5% DMSO was selected as vehicle control to balance the requisite need of DMSO in HepaRG cultures to maintain differentiation (for example, baseline metabolism, proportions of hepatocytes vs. cholangiocytes), while enabling further hepatic receptor pathway activation (for example, PXR and CAR) in response to chemical exposure. 48 hours after plating, the culture medium was replaced with HepaRG Serum-Free Incudtion Media. Cells were exposed to each test chemical in duplicate and maintained in CO2 incubators for another 48 hours. Chemical plates were thawed to room temperature and 200x concentrations of treatment groups were prepared. 8-point conentration-reponse curves were made with the highest exposure at 100 uM, followed by half-log dilutions, all in 0.5% DMSO. Each test plate contained variouse controls, induction positive controls (1mM phenobarbital), cytotoxicity positive controls ([…] aflatoxin B1), vehicle controls (0.5% DMSO), and total lysis controls (0.5% DMSO). Cell morphology images were taken using an Essen IncuCyte FLR automated microscope, with six 96-well plates imaged in about 24 minutes. Images were captured and exported and JPEG files. Spent culture media was transfered to black-well plates for the LDH assay, and remaining media was sorted at -80 C for later use. Cells were treated with RLT buffer and frozen until shipped for gene expression analysis. Total RNA was isolated from the cell suspension in 75 uL of Buffer RLT (Qiagen, Germantown, MD 20874) by Quintiles/Expression Analysis (Durham, NC) using a custom isolation procedure. Total RNA from each plate well was transferred to a preamplification plate. Fluidigm's 96.96 Dynamic ArrayTM (Fluidigm, Amsterdam, the Netherlands) technology was used for gene expression analyses by quantitative reverse transcription polymerase chain reaction (qRT-PCR, performed by Quintiles/Expression Analysis, Durham, NC)89. Standard TaqManTM Assays (Applied Biosystems/ThermoFisher Scientific, Foster City, CA) were used to assess the expression of 93 genes selected based on their selectivity and sensitivity to important hepatic receptors known to be modulated by environmental chemicals; importance in human hepatocyte functionality; and hepatotoxicity. […]
With Nc1cc(Cl)cc(C(=O)O)c1Cl the outcome was “inactive”.
With CCCCCOC(=O)c1ccccc1C(=O)OCCCCC the outcome was “inactive”.
In the case of C[N+](C)(C)CC1CO1 (stereo not given), the outcome is reported as “inactive”.
With c1ccc(NNc2ccccc2)cc1 the outcome was “inactive”.
CN(C)C(=O)Nc1ccc(Cl)cc1 was tested, and the outcome was “inactive”.
In the case of Brc1ccc(Oc2ccccc2)cc1, the outcome is reported as “inactive”.
With O=Cc1ccco1 the outcome was “inactive”.
For O=C(Nc1ccccc1)c1ccccc1I, the outcome was “inactive”.
With CC(C)(C)OOC(C)(C)CCC(C)(C)OOC(C)(C)C the outcome was “inactive”.
In the case of Cc1ccc(N)c(N)c1, the outcome is reported as “inactive”.
In the case of [O-][Cl+]O, the outcome is reported as “inactive”.
Nc1ccc([N+](=O)[O-])cc1 was tested, and the outcome was “inactive”.
With CS(=O)(=O)NC(=O)c1cc(Oc2ccc(C(F)(F)F)cc2Cl)ccc1[N+](=O)[O-] the outcome was “inactive”.
With COC(=O)Nc1nc2ccccc2[nH]1 the outcome was “inactive”.
For ClC1=C(Cl)C2(Cl)C3C(Cl)C=CC3C1(Cl)C2(Cl)Cl (stereo not given), the outcome was “inactive”.
In the case of Cc1ccc([N+](=O)[O-])cc1, the outcome is reported as “inactive”.
For OCCOCCO, the outcome was “inactive”.
For [As]#[In], the outcome was “inactive”.
In the case of Nc1ccc(Cl)cc1N, the outcome is reported as “inactive”.
With Clc1ccc(Cl)c(Cl)c1 the outcome was “inactive”.
With Cc1ccc(N=C=O)cc1N=C=O the outcome was “inactive”.
Nc1ccc(Oc2ccc(N)cc2)cc1 was tested, and the outcome was “inactive”.
For c1ccc2c(c1)-c1cccc3cccc-2c13, the outcome was “inactive”.
For O=[N+]([O-])c1ccc(Oc2ccc(Cl)cc2Cl)cc1, the outcome was “inactive”.
For CCCSC(=O)N(CCC)CCC, the outcome was “inactive”.
In the case of CCCCCCCCCCCCCN1CC(C)OC(C)C1 (stereo not given), the outcome is reported as “inactive”.
In the case of CCCCCCCCOC(=O)c1ccc(C(=O)OCCCCCCCC)c(C(=O)OCCCCCCCC)c1, the outcome is reported as “inactive”.
With CN(C)c1ccc(C(=O)c2ccc(N(C)C)cc2)cc1 the outcome was “inactive”.
c1ccc(C2CO2)cc1 (stereo not given) was tested, and the outcome was “inactive”.
With CCNS(=O)(=O)C(F)(F)C(F)(F)C(F)(F)C(F)(F)C(F)(F)C(F)(F)C(F)(F)C(F)(F)F the outcome was “inactive”.
O=[N+]([O-])C(Br)(CO)CO was tested, and the outcome was “inactive”.
In the case of CCC12COCN1COC2, the outcome is reported as “inactive”.
In the case of N#CC(Br)(Br)C(N)=O, the outcome is reported as “inactive”.
In the case of Cc1cc(N=Nc2ccccc2C)ccc1N, the outcome is reported as “inactive”.
With ClC1=C(Cl)[C@]2(Cl)[C@H]3[C@H]([C@@H]4C=C[C@H]3C4)[C@@]1(Cl)C2(Cl)Cl the outcome was “inactive”.
In the case of O=C1CCCO1, the outcome is reported as “inactive”.
For O=C(Oc1ccc(Br)cc1)N1CCN2CCC1CC2, the outcome was “inactive”.
COc1cc(C=O)cc2c1[C@H](COC(N)=O)[C@]1(OC(C)=O)ON2C[C@H]2[C@@H]1N2C(C)=O was tested, and the outcome was “inactive”.
For CC(C)N(Cc1ccccc1)C(=O)C(C)(C)C, the outcome was “inactive”.
OCCCl was tested, and the outcome was “inactive”.
